According to PubChem BioAssay (NCATS):
Inconclusive results are not listed. Active and inactive are the calls of the source. The call rests on the fitted dose curve; in most records, active means well fitted curve in the direction sought with a large enough effect; inconclusive means small, poorly fitted or top-dose-only effect, or another doubt; inactive means no such curve, though single readings can be large; an effect the other way counts as inactive or inconclusive.

Assays:
[1] = target: Rap guanine nucleotide exchange factor 3 (Homo sapiens) (UniProt O95398); assay: Confirmatory qHTS for agonist of cAMP-regulated guanine nucleotide exchange factor 3 (EPAC1) (AID 1645881);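 further: EPAC1 catalysed release of BODIPY-GDP from Rap1B seen as fluorescence loss; 100% = effect of cAMP agonist control; nearly all actives have a fitted effect of over 75% in size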
Chain of Rap guanine nucleotide exchange factor 3 (Homo sapiens) (O95398 whole entry, looked up): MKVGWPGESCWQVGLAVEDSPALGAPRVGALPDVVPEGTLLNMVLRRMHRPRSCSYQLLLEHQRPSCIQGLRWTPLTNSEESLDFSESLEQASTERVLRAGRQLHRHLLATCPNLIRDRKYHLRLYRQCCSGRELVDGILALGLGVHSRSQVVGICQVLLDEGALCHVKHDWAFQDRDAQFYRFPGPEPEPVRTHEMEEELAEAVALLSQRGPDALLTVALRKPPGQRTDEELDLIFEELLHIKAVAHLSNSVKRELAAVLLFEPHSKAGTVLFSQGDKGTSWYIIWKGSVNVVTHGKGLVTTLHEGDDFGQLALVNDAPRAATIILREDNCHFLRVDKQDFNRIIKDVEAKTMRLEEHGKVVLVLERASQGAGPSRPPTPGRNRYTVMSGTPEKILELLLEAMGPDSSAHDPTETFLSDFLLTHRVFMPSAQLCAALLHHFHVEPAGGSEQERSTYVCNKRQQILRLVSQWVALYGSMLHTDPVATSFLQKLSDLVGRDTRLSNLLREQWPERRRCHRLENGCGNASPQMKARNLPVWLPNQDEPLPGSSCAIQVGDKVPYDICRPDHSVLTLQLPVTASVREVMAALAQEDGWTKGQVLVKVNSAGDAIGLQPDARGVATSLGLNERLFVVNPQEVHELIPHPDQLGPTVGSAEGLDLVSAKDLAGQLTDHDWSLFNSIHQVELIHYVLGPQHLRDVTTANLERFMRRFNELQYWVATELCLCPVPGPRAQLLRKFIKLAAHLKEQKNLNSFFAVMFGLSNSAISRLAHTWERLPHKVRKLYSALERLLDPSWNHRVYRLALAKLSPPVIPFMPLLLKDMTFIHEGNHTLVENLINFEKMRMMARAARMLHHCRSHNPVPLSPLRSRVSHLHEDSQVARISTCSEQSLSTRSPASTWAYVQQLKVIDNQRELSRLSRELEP

[2] = target: Rap guanine nucleotide exchange factor 4 (Homo sapiens) (UniProt Q8WZA2); assay: Confirmatory qHTS for agonist of cAMP-regulated guanine nucleotide exchange factor 4 (EPAC2) (AID 1645884);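 further: nucleotide exchange releases bodipy-GDP from Rap1 and this lowers its fluorescence; on the % scale 0 is the no-effect control and ±100 the full control effect; nearly all actives have a fitted effect of over 65% in size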
Chain of Rap guanine nucleotide exchange factor 4 (Homo sapiens) (Q8WZA2 whole entry, looked up): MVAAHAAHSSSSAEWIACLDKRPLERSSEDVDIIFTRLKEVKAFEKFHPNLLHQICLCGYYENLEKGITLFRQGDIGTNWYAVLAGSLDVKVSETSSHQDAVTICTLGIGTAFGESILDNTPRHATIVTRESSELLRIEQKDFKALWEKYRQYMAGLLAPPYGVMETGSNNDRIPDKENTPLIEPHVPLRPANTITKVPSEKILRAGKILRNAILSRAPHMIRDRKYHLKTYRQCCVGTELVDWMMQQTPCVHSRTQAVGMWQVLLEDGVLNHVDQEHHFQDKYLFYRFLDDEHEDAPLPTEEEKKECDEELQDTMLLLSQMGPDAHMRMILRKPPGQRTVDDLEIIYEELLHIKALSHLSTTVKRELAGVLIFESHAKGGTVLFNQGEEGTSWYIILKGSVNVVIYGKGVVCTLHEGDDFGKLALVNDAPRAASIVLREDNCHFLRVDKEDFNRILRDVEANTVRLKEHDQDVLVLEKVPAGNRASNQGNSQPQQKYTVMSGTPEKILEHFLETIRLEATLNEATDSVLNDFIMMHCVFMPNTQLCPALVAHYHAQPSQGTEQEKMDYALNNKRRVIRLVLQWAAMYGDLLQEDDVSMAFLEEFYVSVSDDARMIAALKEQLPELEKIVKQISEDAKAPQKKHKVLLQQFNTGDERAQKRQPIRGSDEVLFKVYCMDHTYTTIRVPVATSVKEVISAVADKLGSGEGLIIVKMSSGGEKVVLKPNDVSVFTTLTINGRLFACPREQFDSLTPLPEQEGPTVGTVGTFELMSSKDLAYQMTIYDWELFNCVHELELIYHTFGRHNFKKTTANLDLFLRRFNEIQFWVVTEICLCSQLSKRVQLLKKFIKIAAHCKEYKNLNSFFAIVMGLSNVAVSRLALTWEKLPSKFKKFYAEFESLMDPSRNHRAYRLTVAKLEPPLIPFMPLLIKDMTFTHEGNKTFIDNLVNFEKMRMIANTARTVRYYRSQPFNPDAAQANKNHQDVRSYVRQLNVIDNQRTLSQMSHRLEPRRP

[3] = target: Rap guanine nucleotide exchange factor 4 (Homo sapiens) (UniProt Q8WZA2); assay: Confirmatory qHTS for antagonist of cAMP-regulated guanine nucleotide exchange factor 4 (EPAC2) (AID 1645885); further: nearly all actives have a fitted effect of over 25% in size; on activity change, negative = inhibition: on the % scale 0 is the no-effect control and ±100 the full control effect
[4] = target: Rap guanine nucleotide exchange factor 3 (Homo sapiens) (UniProt O95398); assay: Counterscreen qHTS for antagonist of cAMP-regulated guanine nucleotide exchange factor 3 (EPAC1) (AID 1645888);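 further: fluorescence loss as bound BODIPY-GDP is released from Rap1B; % of control where 0% means no effect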
How it was run: (§1)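 Rap1B–BODIPY-GDP (250 nM) with 50 uM GDP; compounds pin-transferred to 9.74 nM–152 uM final (activator) or from 7.32 nM upwards (inhibitor). Fluorescence Ex/Em 480/540 nm read at 5 and 30 min, then after adding cAMP or buffer, at room temperature.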

[5] = target: Rap guanine nucleotide exchange factor 3 (Homo sapiens) (UniProt O95398); assay: Counterscreen qHTS for agonist of cAMP-regulated guanine nucleotide exchange factor 3 (EPAC1) (AID 1645889); further: % of control where 0% means no effect; nearly all actives have a fitted effect of over 40% in size
How it was run: as §1

O=c1c2ccccc2nc(/C=C/c2cccnc2)n1Cc1ccccc1
inactive: Potency [1] | activation [2] 2.62% [at 17.1 µM, percent relative to cAMP agonist control] | Potency [3] | activity change, negative = inhibition [4] -16.6% [at 30.8 µM] | activation [5] 22.2% [at 30.8 µM]

Cn1c(=O)c2c(SCc3cccnc3)nc(CC(C)(C)C)nc2n(C)c1=O
inactive: Potency [1] | activation [2] 6.82% [at 17.1 µM, percent relative to cAMP agonist control] | Potency [3] | activity change, negative = inhibition [4] -15.2% [at 30.8 µM] | activation [5] 9.84% [at 30.8 µM]

CCOc1cc(/C=N/NC(=O)CSc2nncn2C)ccc1OC(=O)c1ccc(Cl)cc1
inactive: Potency [1] | activation [2] 6.27% [at 17.1 µM, percent relative to cAMP agonist control] | Potency [3] | activity change, negative = inhibition [4] 0.431% [at 30.8 µM] | activation [5] 9.31% [at 30.8 µM]

Cc1csc(NC(=O)CSCC(=O)O)c1-c1nc2ccccc2s1
inactive: Potency [1] | Potency [2] | Potency [3] | Potency [4] | Potency [5]

CC(=O)NC(C)(c1ccccc1)c1nc(-c2cccc(C(F)(F)F)c2)cs1 (stereo not given)
inactive: Potency [1] | Potency [2] | Potency [3] | Potency [4] | Potency [5]

COc1cc(/C=C2/NC(=O)NC2=O)cc(Br)c1OCc1ccc(C(=O)O)cc1
inactive: Potency [1] | activation [2] -3.55% [at 17.1 µM, percent relative to cAMP agonist control] | Potency [3] | activity change, negative = inhibition [4] -4.68% [at 30.8 µM] | activation [5] 11.1% [at 30.8 µM]

O=[N+]([O-])c1cc2c(cc1CN1CCN(CCOCCO)CC1)OCO2
inactive: Potency [1] | Potency [2] | Potency [3] | Potency [4] | Potency [5]

O=S(=O)(NCCC1=CCCCC1)c1ccc(OC(F)(F)F)cc1
inactive: Potency [1] | activation [2] -1.46% [at 17.1 µM, percent relative to cAMP agonist control] | Potency [3] | activity change, negative = inhibition [4] -5.33% [at 30.8 µM] | activation [5] 3.2% [at 30.8 µM]

CC(NC(=O)COc1ccccc1-c1ccccc1)c1ccccc1 (stereo not given)
inactive: Potency [1] | Potency [2] | Potency [3] | Potency [4] | Potency [5]

CC(/C=C1\SC(=S)N(CCC(=O)Nc2cccc(C(=O)O)c2)C1=O)=C\c1ccccc1
inactive: Potency [1] | activation [2] 9.03% [at 17.1 µM, percent relative to cAMP agonist control] | Potency [3] | activity change, negative = inhibition [4] 19.7% [at 30.8 µM] | activation [5] 16.2% [at 30.8 µM]

C=CCc1ccccc1OCCSc1nc(-c2ccc(C(C)(C)C)cc2)nc2cc(=O)[nH]n12
inactive: Potency [1] | Potency [2] | Potency [3] | Potency [4] | Potency [5]

Cc1cc(C)c(C)c(S(=O)(=O)N2CCCCC2C(=O)O)c1C (stereo not given)
inactive: Potency [1] | activation [2] 4.7% [at 17.1 µM, percent relative to cAMP agonist control] | Potency [3] | activity change, negative = inhibition [4] 8.45% [at 30.8 µM] | activation [5] -1.83% [at 30.8 µM]

CCOC(=O)Cc1nn(Cc2ccc(Cl)cc2)c(=O)c2ccccc12
inactive: Potency [1] | Potency [2] | Potency [3] | Potency [4] | Potency [5]

CNC(=S)N1CCc2cc(OC)c(OC)cc2C1COc1ccc(F)cc1 (stereo not given)
inactive: Potency [1] | activation [2] 0% [at 17.1 µM, percent relative to cAMP agonist control] | Potency [3] | activity change, negative = inhibition [4] -1.54% [at 30.8 µM] | activation [5] 46.8% [at 30.8 µM]

COc1ccc(NC(=O)CN2CCN(c3c(C)cc(C)cc3C)CC2)cc1
inactive: Potency [1] | activation [2] 7.83% [at 17.1 µM, percent relative to cAMP agonist control] | Potency [3] | activity change, negative = inhibition [4] 9.75% [at 30.8 µM] | activation [5] 16.1% [at 30.8 µM]

CCCN1C(=O)c2ccccc2NC1c1ccc(Cl)c(Cl)c1 (stereo not given)
inactive: Potency [1] | activation [2] 5.07% [at 17.1 µM, percent relative to cAMP agonist control] | Potency [3] | activity change, negative = inhibition [4] -17% [at 30.8 µM] | activation [5] 12.5% [at 30.8 µM]

CCOc1cc(/C=C2/SC(=S)N(CC(=O)O)C2=O)ccc1OC(=O)c1cccs1
inactive: Potency [1] | Potency [2] | Potency [3] | Potency [4] | Potency [5]

O=C(/C=C/c1ccco1)NC(=S)Nc1cccc(-c2nc3ccccc3o2)c1
inactive: Potency [1] | activation [2] -2.07% [at 17.1 µM, percent relative to cAMP agonist control] | Potency [3] | activity change, negative = inhibition [4] -12.8% [at 30.8 µM] | activation [5] 10.2% [at 30.8 µM]

COc1cc(CN(C)CC2CCCN(CCc3ccccc3F)C2)cc(Cl)c1OC (stereo not given)
inactive: Potency [1] | Potency [2] | Potency [3] | Potency [4] | Potency [5]

O=[N+]([O-])c1cc(CN2CCN(c3cccc(C(F)(F)F)c3)CC2)c2cccnc2c1O
inactive: Potency [1] | Potency [2] | Potency [3] | Potency [4] | Potency [5]

COc1cc(/C=N/NC(=O)c2ccccc2O)ccc1OCC(=O)Nc1ccccc1
inactive: Potency [1] | activation [2] -7.34% [at 17.1 µM, percent relative to cAMP agonist control] | Potency [3] | activity change, negative = inhibition [4] 0.781% [at 30.8 µM] | activation [5] 13.4% [at 30.8 µM]
